Results filed as inconclusive are left out. The source made the active and inactive calls. The call rests on the fitted dose curve; in most records, active means well fitted inhibition curve with a large enough effect; inconclusive means small, poorly fitted or top-dose-only effect; inactive means flat fitted curve, though single readings scatter.
Each molecule was assayed against Ferritin light chain (Equus caballus) (UniProt P02791) (assay: Confirmation Assay for Identification of Novel General Anesthetics). Settings: apoferritin 1-aminoanthracene fluorescence displacement.
Excerpt: Anesthetic development has remained a largely empirical process. There are growing concerns about the cognitive effects of known general anesthetics and acceleration of the onset of neurodegenerative disease. The compounds' toxicity and multiple specific binding targets in the mammalian brain [4] has made them less attractive as drug leads. In this assay, a GABAergic mimetic model system, apoferritin and a profluorescent 1-aminoanthracene ligand (1-AMA), was used to construct a competitive binding assay for identification of novel general anesthetics. The assay was validated for 1-AMA using other known anesthetics, such as isoflurane (CID:3763) and propofol (CID: 4943), [6]. This particular BioAssay is a confirmation of followup compounds from primary screen AID:485281.
[1] S.L. Bianchi, T. Tran, C. Liu, S. Lin, Y. Li, J.M. Keller, R.G. Eckenhoff, and M.F. Eckenhoff, Brain and behavior changes in 12-month-old Tg2576 and nontransgenic mice exposed to anesthetics. Neurobiol Aging 29 (2008) 1002-10.
[2] Z. Xie, Y. Dong, U. Maeda, R.D. Moir, W. Xia, D.J. Culley, G. Crosby, and R.E. Tanzi, The inhalation anesthetic isoflurane induces a vicious cycle of apoptosis and amyloid beta-protein accumulation. J Neurosci 27 (2007) 1247-54.
[3] P. Honegger, and J.M. Matthieu, Selective toxicity of the general anesthetic propofol for GABAergic neurons in rat brain cell cultures. J Neurosci Res 45 (1996) 631-6.
[4] M.F. Eckenhoff, K. Chan, and R.G. Eckenhoff, Multiple specific binding targets for inhaled anesthetics in the mammalian brain. J Pharmacol Exp Ther 300 (2002) 172-9.
[5] C.A. Butts, J. Xi, G. Brannigan, A.A. Saad, S.P. Venkatachalan, R.A. Pearce, M.L. Klein, R.G. Eckenhoff, and I.J. Dmochowski, Identification of a fluorescent general anesthetic, 1-aminoanthracene. Proc Natl Acad Sci U S A 106 (2009) 6501-6.
[6] W.A. Lea, J. Xi, A. Jadhav, L. Lu, C.P. Austin, A. Simeonov, and R.G. Eckenhoff, A high-throughput approach for identification of novel general anesthetics. PLoS One 4 (2009) e7150.
Source: NIH Chemical Genomics Center [NCGC]
Assay Submitter: Roderic Eckenhoff, University of Pennsylvania
Screening Center PI: Christopher P. Austin, NIH
Probe Development: NIH Chemical Genomics Center [NCGC]
Three uL of reagents (free 1-AMA (50% saturated solution of 1-aminoanthracene
in PBS) in columns 3, 4 as negative control and 1-AMA/apoferritin mixture (10 uM horse-spleen apoferritin in 50% saturated 1-aminoanthracene in PBS) in columns 1, 2, 5-48) was dispensed into 1536-well Greiner black assay plates. Compounds (23 nL) were transferred via Kalypsys pintool equipped with 1,536-pin array (10 nL slotted pins, V&P Scientific, San Diego, CA). Titration of the positive control, propofol, were delivered via pin transfer from separate control plates to the 2nd column of each assay plate. The starting concentration of the control, dissolved in DMSO, was at 160 mM, followed by two-fold dilution points in duplicate, for a total of 16 concentrations. The plates were incubated for 10 min at room temperature, and then read on an EnVision HTS multilabel reader (Perkin-Elmer, Waltham, MA) (end point read, 3 min/plate) using Fura2 BFP excitation filter (380 nm, bandwidth 10 nm) and fluorescein emission filter (535 nm, bandwidth 25 nm) set. A LANCE/DELFIA dichroic mirror with a cutoff wavelength at 400 nm was used to maximize signal accuracy and strength. Vehicle-only plates, with DMSO being pin-transferred to the entire column 5-48 compound area, were inserted uniformly at the beginning and the end of each library in order to monitor for and record any shifts in the background. Activity was computed as the normalized fluorescence response relative to free 1-AMA and 1-AMA/apoferritin complex values. Concentration-effect relationships were derived by using curve fitting algorithms developed in-house (http://ncgc.nih.gov/pub/openhts/). […]
Further: nearly all actives have a fitted effect of over 40% in size.
Potency means the concentration at half of the fitted maximal effect.

Sequence of Ferritin light chain (Equus caballus) (P02791 2-175 limits assumed): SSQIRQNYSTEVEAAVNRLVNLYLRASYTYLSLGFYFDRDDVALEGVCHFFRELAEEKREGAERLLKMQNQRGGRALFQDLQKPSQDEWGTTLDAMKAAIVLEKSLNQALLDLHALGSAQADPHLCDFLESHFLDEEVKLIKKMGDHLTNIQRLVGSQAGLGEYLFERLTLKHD

SMILES	Potency
Nc1ccc(Oc2cccc(Oc3ccc(N)cc3)c2)cc1	31.6 µM (active)
CCN(CC)C(=O)Oc1ccc(Cl)c2ccccc12	31.6 µM (active)
O=C1C(c2ccccc2)=C(N2CC2)c2ccccc21	35.5 µM (active)
O=C(COC(=O)Cc1ccccc1)NC12CC3CC(CC(C3)C1)C2	14.1 µM (active)
O=C(Cn1nc(-c2ccccc2)ccc1=O)N1CCC2(CC1)OCCO2	15.8 µM (active)
CC(C(=O)c1cn(C)c2ccccc12)c1ccccc1 (configuration not stated)	35.5 µM (active)
c1ccc(C2CC3CC4(CCCC4)N2O3)cc1 (configuration not stated)	7.94 µM (active)
